PubChem BioAssay (NCI)
The panel holds about 83,000 compounds, 20% with a hit somewhere; the sample as a whole holds those more often.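 Step 1: grow cells in 96-well plates. Step 2: add test compound at a single concentration. Step 3: incubate 48 h. Step 4: record percent growth.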 Unmarked numbers belong to inactive results. Calls of active or inactive are those of the source. The calls were made as follows: active = growth percent below 10; inactive = the rest.

Experiments:
Assay in all cases: NCI-60 one-dose screen, 48 h (100 = growth as untreated, 0 = no growth, -100 = all killed)
Conditions in all cases: 10 µM unless noted
DU-145 prostate = tested on: DU-145 prostate
K-562 leukemia = tested on: K-562 leukemia
MALME-3M melanoma = tested on: MALME-3M melanoma
MDA-MB-231 breast = tested on: MDA-MB-231 breast
RXF 393 renal = tested on: RXF 393 renal
SF-268 CNS = tested on: SF-268 CNS
SF-295 CNS = tested on: SF-295 CNS
SF-539 CNS = tested on: SF-539 CNS
UACC-257 melanoma = tested on: UACC-257 melanoma
M14 melanoma = tested on: M14 melanoma
HCT-15 colon = tested on: HCT-15 colon
HT29 colon = tested on: HT29 colon
SNB-75 CNS = tested on: SNB-75 CNS
SNB-19 CNS = tested on: SNB-19 CNS
U251 CNS = tested on: U251 CNS
PC-3 prostate = tested on: PC-3 prostate
SK-MEL-5 melanoma = tested on: SK-MEL-5 melanoma
UACC-62 melanoma = tested on: UACC-62 melanoma
LOX IMVI melanoma = tested on: LOX IMVI melanoma
SK-MEL-28 melanoma = tested on: SK-MEL-28 melanoma

## COc1ccc(-c2cc(-c3cc(OC)c(OC)c(OC)c3)c(C#N)c(=O)n2CCCCCC(=O)NO)cc1
DU-145 prostate
  growth: 92.5%
K-562 leukemia
  growth: 83%
MALME-3M melanoma
  growth: 97.8%
MDA-MB-231 breast
  growth: 75.9%
RXF 393 renal
  growth: 92.9%
SF-268 CNS
  growth: 91.6%
SF-295 CNS
  growth: 91.2%
SF-539 CNS
  growth: 90.4%
UACC-257 melanoma
  growth: 99.6%
M14 melanoma
  growth: 99.5%
HCT-15 colon
  growth: 71.7%
HT29 colon
  growth: 101%
SNB-75 CNS
  growth: 70.1%
SNB-19 CNS
  growth: 89.8%
U251 CNS
  growth: 81.9%
PC-3 prostate
  growth: 89.4%
SK-MEL-5 melanoma
  growth: 91.4%
UACC-62 melanoma
  growth: 93.3%
LOX IMVI melanoma
  growth: 78.7%
SK-MEL-28 melanoma
  growth: 109%

## CCOc1ccc(/C=N\N=C\c2ccc(OCC)cc2)cc1
DU-145 prostate
  growth: 17%
K-562 leukemia
  growth: 86.7%
MALME-3M melanoma
  growth: 115%
MDA-MB-231 breast
  growth: 83.6%
RXF 393 renal
  growth: 84.9%
SF-268 CNS
  growth: 94%
SF-295 CNS
  growth: 95.9%
SF-539 CNS
  growth: 96.4%
UACC-257 melanoma
  growth: 99%
M14 melanoma
  growth: 85.3%
HCT-15 colon
  growth: 7.98% (active)
HT29 colon
  growth: 34.5%
SNB-75 CNS
  growth: 112%
SNB-19 CNS
  growth: 98.3%
U251 CNS
  growth: 74.4%
PC-3 prostate
  growth: 67.1%
SK-MEL-5 melanoma
  growth: 88.3%
UACC-62 melanoma
  growth: 79.9%
LOX IMVI melanoma
  growth: 70.5%
SK-MEL-28 melanoma
  growth: 105%

## COc1cccc(/C=C2\COc3ccc(O)cc3C2=O)c1
DU-145 prostate
  growth: 89%
K-562 leukemia
  growth: 5.52% (active)
MALME-3M melanoma
  growth: 91.1%
MDA-MB-231 breast
  growth: 49.7%
RXF 393 renal
  growth: 105%
SF-268 CNS
  growth: 91.1%
SF-295 CNS
  growth: 103%
SF-539 CNS
  growth: 88.5%
UACC-257 melanoma
  growth: 111%
M14 melanoma
  growth: 83.4%
HCT-15 colon
  growth: 40.6%
HT29 colon
  growth: 37.8%
SNB-75 CNS
  growth: 82.4%
SNB-19 CNS
  growth: 65.6%
U251 CNS
  growth: 45.1%
PC-3 prostate
  growth: 76.8%
SK-MEL-5 melanoma
  growth: 96.6%
UACC-62 melanoma
  growth: 63.3%
LOX IMVI melanoma
  growth: 18.7%
SK-MEL-28 melanoma
  growth: 108%

## CCCCCSB(SCCCCC)c1ccccc1
DU-145 prostate
  growth: 108%
K-562 leukemia
  growth: 112%
MALME-3M melanoma
  growth: 101%
MDA-MB-231 breast
  growth: 105%
RXF 393 renal
  growth: 109%
SF-268 CNS
  growth: 98.2%
SF-295 CNS
  growth: 105%
SF-539 CNS
  growth: 106%
UACC-257 melanoma
  growth: 94.4%
M14 melanoma
  growth: 102%
HCT-15 colon
  growth: 96.8%
HT29 colon
  growth: 96.4%
SNB-75 CNS
  growth: 78.7%
SNB-19 CNS
  growth: 96.6%
U251 CNS
  growth: 99.7%
PC-3 prostate
  growth: 97.2%
SK-MEL-5 melanoma
  growth: 105%
UACC-62 melanoma
  growth: 105%
LOX IMVI melanoma
  growth: 96.8%
SK-MEL-28 melanoma
  growth: 110%

## C[Se]C(=O)CC1=C2C=C(F)C=CC2/C(=C\c2ccc(S(C)=O)cc2)C1C (stereo not given)
DU-145 prostate
  growth: -50.5% (active)
K-562 leukemia
  growth: 28.6%
MALME-3M melanoma
  growth: -68.7% (active)
MDA-MB-231 breast
  growth: -46% (active)
RXF 393 renal
  growth: 6.68% (active)
SF-268 CNS
  growth: -28.2% (active)
SF-295 CNS
  growth: 11.3%
SF-539 CNS
  growth: -30.3% (active)
UACC-257 melanoma
  growth: -21.5% (active)
M14 melanoma
  growth: 7.44% (active)
HCT-15 colon
  growth: 15%
HT29 colon
  growth: 13.8%
SNB-75 CNS
  growth: -25.5% (active)
SNB-19 CNS
  growth: -22.7% (active)
U251 CNS
  growth: -36.3% (active)
PC-3 prostate
  growth: 20.4%
SK-MEL-5 melanoma
  growth: -87.7% (active)
UACC-62 melanoma
  growth: 30.9%
LOX IMVI melanoma
  growth: -68.4% (active)
SK-MEL-28 melanoma
  growth: 4.39% (active)

## CC(=O)Nc1c(Cl)cc(Cl)c2c1Cc1cc([N+](=O)[O-])ccc1-2
DU-145 prostate
  growth: 104%
K-562 leukemia
  growth: 90.2%
MALME-3M melanoma
  growth: 107%
MDA-MB-231 breast
  growth: 83.6%
RXF 393 renal
  growth: 85.3%
SF-268 CNS
  growth: 95.5%
SF-295 CNS
  growth: 113%
SF-539 CNS
  growth: 61.1%
UACC-257 melanoma
  growth: 107%
M14 melanoma
  growth: 100%
HCT-15 colon
  growth: 89.7%
HT29 colon
  growth: 81.4%
SNB-75 CNS
  growth: 58%
SNB-19 CNS
  growth: 99.8%
U251 CNS
  growth: 74.3%
PC-3 prostate
  growth: 81.2%
SK-MEL-5 melanoma
  growth: 103%
UACC-62 melanoma
  growth: 102%
LOX IMVI melanoma
  growth: 76.8%
SK-MEL-28 melanoma
  growth: 100%

## CC(C)(CO)N(CCO)CCO
DU-145 prostate
  growth: 118%
K-562 leukemia
  growth: 101%
MALME-3M melanoma
  growth: 105%
MDA-MB-231 breast
  growth: 104%
RXF 393 renal
  growth: 104%
SF-268 CNS
  growth: 104%
SF-295 CNS
  growth: 108%
SF-539 CNS
  growth: 97.4%
UACC-257 melanoma
  growth: 116%
M14 melanoma
  growth: 108%
HCT-15 colon
  growth: 99.7%
HT29 colon
  growth: 98.6%
SNB-75 CNS
  growth: 102%
SNB-19 CNS
  growth: 103%
U251 CNS
  growth: 91.4%
PC-3 prostate
  growth: 91.4%
SK-MEL-5 melanoma
  growth: 97.1%
UACC-62 melanoma
  growth: 101%
LOX IMVI melanoma
  growth: 100%
SK-MEL-28 melanoma
  growth: 103%

## NC(=S)N/N=C/c1cn(-c2ccccc2)nc1-c1cc2ccccc2oc1=O
DU-145 prostate
  growth: 85.3%
K-562 leukemia
  growth: 17.1%
MALME-3M melanoma
  growth: 48.8%
MDA-MB-231 breast
  growth: 34.3%
RXF 393 renal
  growth: 78%
SF-268 CNS
  growth: 66.1%
SF-295 CNS
  growth: 48.1%
SF-539 CNS
  growth: 57.2%
UACC-257 melanoma
  growth: 71.5%
M14 melanoma
  growth: 22.1%
HCT-15 colon
  growth: 28.2%
HT29 colon
  growth: 14.7%
SNB-75 CNS
  growth: 8.48% (active)
SNB-19 CNS
  growth: 56.6%
U251 CNS
  growth: 45.2%
PC-3 prostate
  growth: 67.5%
SK-MEL-5 melanoma
  growth: 46.3%
UACC-62 melanoma
  growth: 34.2%
LOX IMVI melanoma
  growth: 46.3%
SK-MEL-28 melanoma
  growth: 69.7%
